Sampled rows, rich in hits. Any-hit rate of the full collection: about 2.9%.
Calb biofilm kill: kills Candida albicans biofilms; C. albicans biofilm + clotrimazole, Alamar Blue; inhibition, % at 6 µM; hit rate 0.14% among 85,000;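 active means inhibition above 20%; inactive means inhibition below 20%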;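 further: preformed 24 hr biofilms exposed to compound for 48 hr; 0% = biofilm without compound and 100% = blank killed by clotrimazole plus chlorhexidine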
ERb coact inh: blocks coactivator binding to human estrogen receptor beta; Q92731; TR-FRET ER-beta LBD / SRC1-Cy5 peptide binding; receptor agonist-loaded with 1 µM estradiol; inhibition, % at 25.6 µM; hit rate 1.3% among 86,000;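 active means compounds whose percent inhibition of the receptor-coactivator binding signal exceeds about 50% in the single-dose screen, limit read from the data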;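 further: 0% = receptor plus peptide wells without compound and 100% = peptide-only wells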
E-sel TNF inh: blocks E-selectin expression induced by TNF alpha; AID 1246; HUVEC TNFa-induced E-selectin immunofluorescence, high content; hit rate 0.71% among 120,000; inhibition, % at 2 µM;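 active means inhibition above the batch mean plus 3 SD, and confirmed as a hit on visual image review, cut at about 43% in these data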;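 further: 0% = TNF-stimulated DMSO wells and 100% = unstimulated control wells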
ERa coact inh: ER-alpha (human) coactivator binding inhibition; TR-FRET ER-alpha LBD / SRC-1 peptide, estradiol-bound; inhibition, % at 25.6 µM; hit rate 1.7% among 86,000; AID 629; in the data active means inhibition above about 50%;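 further: 0% = receptor plus peptide control and 100% = peptide only without receptor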
Target sequence (P03372 whole entry, looked up, the tested form may be a part): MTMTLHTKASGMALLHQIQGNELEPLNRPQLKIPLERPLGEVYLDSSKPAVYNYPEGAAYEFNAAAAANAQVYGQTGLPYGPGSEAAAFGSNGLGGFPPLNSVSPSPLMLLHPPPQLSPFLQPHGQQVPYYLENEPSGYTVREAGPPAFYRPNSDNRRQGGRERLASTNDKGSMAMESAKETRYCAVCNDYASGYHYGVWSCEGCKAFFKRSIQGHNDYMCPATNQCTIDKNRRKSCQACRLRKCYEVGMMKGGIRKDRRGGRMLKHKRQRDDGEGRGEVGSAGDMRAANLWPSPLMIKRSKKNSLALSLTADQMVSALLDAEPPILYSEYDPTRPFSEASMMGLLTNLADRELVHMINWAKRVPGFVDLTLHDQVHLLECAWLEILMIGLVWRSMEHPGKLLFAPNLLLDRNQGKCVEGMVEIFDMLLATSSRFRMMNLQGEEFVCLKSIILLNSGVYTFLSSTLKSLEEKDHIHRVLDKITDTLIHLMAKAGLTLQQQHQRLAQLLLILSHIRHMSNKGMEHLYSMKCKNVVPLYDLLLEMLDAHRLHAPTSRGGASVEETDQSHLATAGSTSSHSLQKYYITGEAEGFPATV
ERa SRC1 pot: enhances coactivator binding to human estrogen receptor alpha; TR-FRET ERalpha-LBD/SRC-Cy5 coactivator binding, 2 h; 100 = basal binding, no effect; hit rate 1.3% among 86,000; coactivator binding (% of control), % at 25.6 µM; in the data active means activity above about 200%;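 further: binding measured in presence of low estradiol as agonist stimulus; 0% = peptide alone without receptor and 100% = receptor with peptide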
cytoskel mod: cytoskeleton assembly modification | HUVEC TNFa F-actin phalloidin imaging, high content | inhibition, % at 2 µM | hit rate 0.18% among 91,000 | AID 836;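 active means inhibition above the batch mean plus 3 SD and confirmed as a hit by visual image inspection, cut at about 30% in these data, passing the limit was not always enough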
Starred values were filed as active, the others as inactive; / = not tested or not shown; [ ] = another dose, or the depositor's remark.

SMILES	Calb biofilm kill	ERb coact inh	E-sel TNF inh	ERa coact inh	ERa SRC1 pot	cytoskel mod
Cc1ccc(-c2cc(-c3ccc4c(c3)OCO4)c(C#N)c(N)n2)o1	8	27	-15	82*[fluorescence artefact?]	18	7
CCCCNC(=S)NNC(=O)c1c(C)nc2ccccn12	/	/	13	/	/	/
CCCCCCN=CC1=C(O)C(C(=O)OC)C(C)(C)CC1=O (stereo not given)	7	60*	12	42	54	9
Cc1ccc2[nH]c(=O)c(-c3nc4cc(C)ccn4c3NCc3ccco3)cc2c1	10	39	-9	73*[fluorescence artefact?]	151	/
COc1ccc(CC(=O)N2CC(C)CC(C)C2)cc1OC (stereo not given)	4	84*[fluorescence artefact?]	11	-3	93	6
COC(=O)c1cc2sc(Cl)cc2n1CC(=O)NCCC(C)C	9	0	-8	-4	226*[fluorescence artefact?]	8
O=c1cc(C(F)F)oc2c1ccc1ccccc12	-1	7	93*	2	88	/
CC(=O)N(Cc1ccco1)c1nc(C(=O)Nc2ccc(Cl)cc2)c(C)s1	/	/	-7	/	/	/
CCc1nc(SCC(=O)Nc2ccc3c(c2)OCCO3)c2oc3ccccc3c2n1	4	57*[fluorescence artefact?]	6	64*[fluorescence artefact?]	233*[fluorescence artefact?]	7
CCN(CC)C(=O)Cn1cc(C(=O)C(=O)NCc2ccco2)c2ccccc21	/	/	-45	/	/	/
Cc1cc(=O)oc2cc(OCC3CC(c4ccc(N(C)C)cc4)=NO3)ccc12 (stereo not given)	-4	27	/	51*[fluorescence artefact?]	153	-13
COc1ccc(N(C(=O)CNC(=O)c2cccs2)C(C(=O)NCC2CCCO2)c2ccccc2)cc1OC (stereo not given)	/	/	5	/	/	/
OC(Cn1cccn1)c1ccccc1 (stereo not given)	4	2	-18	2	112	-34
COc1ccc(CCc2nnc(CCC(=O)NCCc3ncccc3C)o2)cc1	/	/	-7	/	/	/
Cc1nc(SCC(=O)Nc2c(C)nn(C)c2C)c2cnn(-c3ccccc3)c2n1	2	-16	13	2	128	-10
COc1ccc(C2(CNC(=O)c3cc([N+](=O)[O-])cc([N+](=O)[O-])c3)CCCC2)cc1OC	/	/	63*	/	/	/
COc1ccc(C)cc1-n1nnnc1SCC(=O)Nc1cccnc1Cl	/	/	78*	/	/	/
Cc1ccc(-n2ncc3c2ncn2c(-c4ccncc4)nnc32)cc1	-6	31	/	66*[fluorescence artefact?]	89	/
Cc1ccccc1NC(=O)Cn1cnc2c1c(=O)n(C)c(=O)n2C	6	62*	-23	-9	97	-9
CC(=O)Nc1ccc(S(=O)(=O)NC2(C(F)(F)F)C(=O)Nc3c2c(=O)[nH]c(=O)n3C)cc1 (stereo not given)	-4	12	-33	-6	108	34*
Cc1cc(C)c2cc(C#N)c(N3CCCC3)nc2c1	8	25	/	51*[fluorescence artefact?]	119	-20
COc1ccccc1-c1nnc(NC(=O)C(C)SC2=NCCS2)s1 (stereo not given)	0	1	7	3	157	-19
N#CC1=C(N)OC2=C(C(=O)CCC2)C1CCc1ccccc1 (stereo not given)	-1	8	9	100*[fluorescence artefact?]	90	8
O=C(OCn1nnc2ccccc2c1=O)C1CCCCC1	3	-11	0	-7	100	-2
COC(=O)C(NC=O)C(O)(Cc1ccccc1)C(F)(F)F (stereo not given)	8	-11	-23	-17	123	1
SMILES	Calb biofilm kill	ERb coact inh	E-sel TNF inh	ERa coact inh	ERa SRC1 pot	cytoskel mod
Cc1ccc(NC(=O)CSc2n[nH]c(C)c2[N+](=O)[O-])cc1	/	/	-4	/	/	/
Cc1oc2cc(O)cc(C)c2c(=O)c1-c1cnn(-c2ccccc2)c1	10	-10	13	14	236*[fluorescence artefact?]	-12
N#CC1=C(N)C(C#N)(C#N)[C@H](c2ccncc2)[C@H]2CN(C(=O)OCc3ccccc3)CC=C12	/	/	96*	/	/	/
COc1cc(/C=N/NC(=O)/C(=C\c2ccc([N+](=O)[O-])cc2)NC(=O)c2ccccc2)cc(OC)c1O	0	10	-12	53*[fluorescence artefact?]	51	-2
Cn1nc(C(=O)Nc2sccc2C(N)=O)ccc1=O	3	54*[fluorescence artefact?]	48	63*[fluorescence artefact?]	21	-8
Cc1ccnc(NS(=O)(=O)c2ccc(NC(=O)Cc3cccs3)cc2)n1	-1	62*	-10	67*	49	7
N#CC(C#N)=C1C=CC=CN1/C(=C\c1ccco1)C(=O)c1ccc(-c2ccccc2)cc1	/	/	93*	/	/	/
CCCNC(=O)N1CCN(S(=O)(=O)c2ccc(C)c(C)c2)CC1	20*	-13	-19	-3	113	0
CCC(=O)NC(Nc1sc2c(c1C(=O)OC)CCN(C)C2)(C(F)(F)F)C(F)(F)F	5	-12	5	-5	105	15
Nn1c(SCC(=O)Nc2cccc(F)c2)nnc1C1CCCCC1	6	1	-19	17	71	-34
Cc1ccccc1CSCC(=O)NC(=O)NCc1ccco1	8	40	8	55*	82	/
Cc1cc(C(=O)N(C)Cc2ccc(Br)cc2)no1	8	1	-2	-3	115	/
O=C(c1ccc(F)cc1)c1c[nH]c(C(=O)NCCCN2CCOCC2)c1	/	/	/	/	/	-44
NC(=O)C1CCN(S(=O)(=O)c2cccc(C(=O)O)c2)CC1	/	/	-24	/	/	6
O=C(NNC(=O)c1ccc(SCC2CCCO2)c([N+](=O)[O-])c1)c1ccc(Cl)c([N+](=O)[O-])c1 (stereo not given)	3	18	1	51*	62	6
COC(=O)CSCC(=O)Nc1nnc(-c2ccccc2C)s1	/	/	-6	/	/	/
COc1cc(NC(=O)CCc2nc(-c3cccs3)no2)cc(OC)c1OC	10	24	-26	11	108	3
CCCNC(=O)CSc1nnc(-c2ccccc2Br)n1-c1cccc(C(F)(F)F)c1	/	/	15	/	/	/
CC1CCN(C(=O)CSc2nc3c(cnn3-c3ccc(Cl)cc3)c(=O)[nH]2)CC1	-1	2	-8	6	145	/
CCC(C(=O)N1CCc2cc(OC)c(OC)cc2C1)c1ccccc1 (stereo not given)	7	14	100*	12	108	30
CCOC(=O)c1cnn(-c2nc3c(C)cccc3s2)c1C	/	/	-30	/	/	36*
O=S1(=O)C=C(SCc2cccc(Cl)c2)Nc2ccccc21	/	/	/	/	/	-13
N#Cc1ccsc1NC(=O)CN1CCN(S(=O)(=O)c2ccc3ccccc3c2)CC1	/	/	6	/	/	/
CCCCn1c(SCC(=O)NC(=O)NCc2ccco2)nc2cc(S(N)(=O)=O)ccc21	9	43	/	58*[fluorescence artefact?]	80	16
CC1CC(=O)Nc2ccccc2S1(=O)=O (stereo not given)	5	1	84*	-3	96	/
O=c1c2c3c(sc2nc2n1CCCC2)CCCC3	4	-13	-60	-16	88	-4
Cc1ccsc1C(=O)N1CCC(N2CCC(C(=O)NCC3CCCO3)CC2)CC1 (stereo not given)	/	/	31	/	/	/

Screens deposited in PubChem by several laboratories.
